In the supplement of paper PMC9262897, “Low-cost anti-mycobacterial drug discovery using engineered E. coli” (Nature Communications, 2022):
Structures can show the parent of a compound that is named as a salt. ± gives the standard deviation of the averaged measurements.

tested on: E. coli TESEC Mtb DapB; experiment: growth (OD600 after 10 h); higher = more growth (less inhibition); conditions: arabinose induction (level): High; compound 0.1 mM; raw OD600 reference: median of DMSO wells […], cell-free background 0.041
Method: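 TESEC E. coli strains in which the native enzyme is deleted and replaced by arabinose-inducible Mtb Asd, DapB, CysH or TrpD, each grown in its selective medium. Strains were screened against the Prestwick library at 0.1 mM and 1% DMSO in 384-well format at low and high arabinose induction. Growth is read as OD600 after 10 h in triplicate.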

Point of comparison: `NS(=O)(=O)c1cc(C(=O)O)c(NCc2ccco2)cc1Cl` [Furosemide], growth 0.181 ± 0.0028. Against it:
- Clc1ccc(C(c2ccccc2Cl)C(Cl)Cl)cc1 (stereo not given) [Mitotane] — higher, 0.208 ± 0.0072
- C[C@H]1[C@H](NC(=O)/C(=N\OC(C)(C)C(=O)O)c2csc(N)n2)C(=O)N1S(=O)(=O)O [Aztreonam] — within error, 0.188 ± 0.0055
- Cn1c(=O)c2c(ncn2CC2OCCO2)n(C)c1=O [Doxofylline] — higher, 0.1957 ± 0.00055
- CCCc1cc(C(N)=S)ccn1 [Prothionamide] — higher, 0.208 ± 0.013
- Nc1nc2c(ncn2COC(CO)CO)c(=O)[nH]1 [Ganciclovir] — higher, 0.21 ± 0.023
- N[C@@H](C(=O)N[C@@H]1C(=O)N2C(C(=O)O)=C(Cl)CS[C@H]12)c1ccccc1 [Cefaclor hydrate] — higher, 0.201 ± 0.0068
- C[C@H](N)[C@H](O)c1cccc(O)c1 [Metaraminol bitartrate] — higher, 0.208 ± 0.014
- CN1CCCN=C1/C=C/c1cccc(O)c1 [Oxantel pamoate] — higher, 0.1953 ± 0.0019
- C=C1C[C@H]2[C@@H]3C=C(C)C4=CC(=O)CC[C@]4(C)[C@H]3CC[C@]2(C)[C@@]1(OC(C)=O)C(C)=O [Melengestrol acetate] — within error, 0.187 ± 0.0082
- O=C(O)Cc1ccccc1Nc1c(Cl)cccc1Cl [Diclofenac sodium] — lower, 0.166 ± 0.0086
- Cc1ccc(-c2cc(C(F)(F)F)nn2-c2ccc(S(N)(=O)=O)cc2)cc1 [Celecoxib] — lower, 0.0473 ± 0.00055
- CC(COc1ccccc1)NC(C)C(O)c1ccc(O)cc1 (stereo not given) [Isoxsuprine hydrochloride] — within error, 0.202 ± 0.042
- C=C(CC)C(=O)c1ccc(OCC(=O)O)c(Cl)c1Cl [Ethacrynic acid] — within error, 0.18 ± 0.0058
- CC(CN(C)C)C(C)(O)Cc1ccc(Cl)cc1 (stereo not given) [Clobutinol hydrochloride] — within error, 0.187 ± 0.0091
- CC(=O)OCC(=O)[C@@]1(O)CC[C@H]2[C@@H]3CCC4=CC(=O)CC[C@]4(C)[C@@]3(F)[C@@H](O)C[C@@]21C [Fludrocortisone acetate] — within error, 0.188 ± 0.014
- CN(N=O)C(=O)N[C@H]1C(O)O[C@H](CO)[C@@H](O)[C@@H]1O (mixture of isomers) [Streptozotocin] — within error, 0.192 ± 0.016
- CCOCCn1c(N2CCCN(C)CC2)nc2ccccc21 [Emedastine] — higher, 0.205 ± 0.018
- Cc1scc2c1N(C(=O)CN1CCN(C)CC1)c1ccccc1NC2=O [Telenzepine dihydrochloride] — higher, 0.1919 ± 0.0014
- CN(Cc1cnc2nc(N)nc(N)c2n1)c1ccc(C(=O)N[C@@H](CCC(=O)O)C(=O)O)cc1 [Methotrexate] — higher, 0.2 ± 0.0058

same assay, conditions: arabinose induction (level): Low; compound 0.1 mM; raw OD600 reference: median of DMSO wells 0.227, cell-free background 0.041

Point of comparison: `CN(N=O)C(=O)N[C@H]1C(O)O[C@H](CO)[C@@H](O)[C@@H]1O` (mixture of isomers) [Streptozotocin], growth 0.206 ± 0.015. Against it:
- Clc1ccc(C(c2ccccc2Cl)C(Cl)Cl)cc1 (stereo not given) [Mitotane] — within error, 0.224 ± 0.033
- C[C@H]1[C@H](NC(=O)/C(=N\OC(C)(C)C(=O)O)c2csc(N)n2)C(=O)N1S(=O)(=O)O [Aztreonam] — within error, 0.186 ± 0.026
- Cn1c(=O)c2c(ncn2CC2OCCO2)n(C)c1=O [Doxofylline] — higher, 0.238 ± 0.0011
- CCCc1cc(C(N)=S)ccn1 [Prothionamide] — within error, 0.221 ± 0.036
- Nc1nc2c(ncn2COC(CO)CO)c(=O)[nH]1 [Ganciclovir] — higher, 0.245 ± 0.013
- N[C@@H](C(=O)N[C@@H]1C(=O)N2C(C(=O)O)=C(Cl)CS[C@H]12)c1ccccc1 [Cefaclor hydrate] — higher, 0.247 ± 0.017
- C[C@H](N)[C@H](O)c1cccc(O)c1 [Metaraminol bitartrate] — within error, 0.23 ± 0.024
- CN1CCCN=C1/C=C/c1cccc(O)c1 [Oxantel pamoate] — within error, 0.218 ± 0.019
- C=C1C[C@H]2[C@@H]3C=C(C)C4=CC(=O)CC[C@]4(C)[C@H]3CC[C@]2(C)[C@@]1(OC(C)=O)C(C)=O [Melengestrol acetate] — within error, 0.211 ± 0.036
- O=C(O)Cc1ccccc1Nc1c(Cl)cccc1Cl [Diclofenac sodium] — lower, 0.172 ± 0.014
- Cc1ccc(-c2cc(C(F)(F)F)nn2-c2ccc(S(N)(=O)=O)cc2)cc1 [Celecoxib] — lower, 0.0486 ± 0.0019
- CC(COc1ccccc1)NC(C)C(O)c1ccc(O)cc1 (stereo not given) [Isoxsuprine hydrochloride] — higher, 0.271 ± 0.028
- C=C(CC)C(=O)c1ccc(OCC(=O)O)c(Cl)c1Cl [Ethacrynic acid] — within error, 0.181 ± 0.022
- CC(CN(C)C)C(C)(O)Cc1ccc(Cl)cc1 (stereo not given) [Clobutinol hydrochloride] — within error, 0.222 ± 0.026
- CC(=O)OCC(=O)[C@@]1(O)CC[C@H]2[C@@H]3CCC4=CC(=O)CC[C@]4(C)[C@@]3(F)[C@@H](O)C[C@@]21C [Fludrocortisone acetate] — within error, 0.242 ± 0.039
- NS(=O)(=O)c1cc(C(=O)O)c(NCc2ccco2)cc1Cl [Furosemide] — within error, 0.194 ± 0.0081
- CCOCCn1c(N2CCCN(C)CC2)nc2ccccc21 [Emedastine] — within error, 0.211 ± 0.019
- Cc1scc2c1N(C(=O)CN1CCN(C)CC1)c1ccccc1NC2=O [Telenzepine dihydrochloride] — within error, 0.264 ± 0.071
- CN(Cc1cnc2nc(N)nc(N)c2n1)c1ccc(C(=O)N[C@@H](CCC(=O)O)C(=O)O)cc1 [Methotrexate] — higher, 0.254 ± 0.022
